Measurements from PubChem BioAssay (NCATS).
Inconclusive results are not listed. A number with no mark means an inactive call. Activity calls are given as the source filed them. Calls follow the shape of the dose curve; as a rule, active = well fitted inhibition curve with a large enough effect; inconclusive = small, poorly fitted or top-dose-only effect; inactive = flat fitted curve, though single readings scatter.

test system: CRL-7250; assay: Cytotoxic Profiling of Annotated Libraries Using Quantitative High-Throughput Screening (AID 1296008); settings: Five cell lines viability, CellTiter-Glo ATP luminescence, 48-72 h; max response: stronger effect = lower value; also: nearly all actives have a fitted effect of over 60% in size
Method in brief: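 Cells exposed to compounds for 48 or 72 hr at 37 degrees Celsius. Viability read as ATP-coupled luminescence with CellTiter-Glo after 10 min at room temperature.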
% is scaled to controls: 0 for no effect and ±100 for the full control effect; potency is read from the fitted curve at half-maximal effect.

Row | SMILES | Potency | max response [%]
1 | COc1ccc(-c2cc3onc(-c4ccncc4)c3c(=O)n2C)cc1 | 651 nM (active) | –
2 | COC1CC/C=C(\C)C(=O)Nc2cc(O)cc(c2)CC(C)CC(OC)C(O)C(C)/C=C(\C)C1OC(N)=O (centres undefined) | 3170 nM (active) | –
3 | C=C[C@@]12COC(=O)C(=C)[C@@H]1[C@@H](O)[C@H](C(=C)C(=O)OC)[C@@H](O)C2 | – | -65.9
4 | COC(=O)C1=CO[C@@H](O[C@@H]2O[C@H](CO)[C@@H](O)[C@H](O)[C@H]2O)[C@H]2[C@@H]1C=C[C@]21C=C([C@H](C)OC(=O)/C=C/c2ccc(O)cc2)C(=O)O1 | 1220 nM (active) | –
5 | COc1cc(N2CCC(N)CC2)ccc1Nc1ncc(Cl)c(-c2c[nH]c3ccccc23)n1 | 6510 nM (active) | –
6 | C=C(C)Cn1c(SCC(=O)c2cccs2)nc2sc3c(c2c1=O)CCCC3 | – | -0.048
7 | CCc1c[nH]c2ncnc(N3CC[C@](N)(CNC(=O)c4ccc(F)cc4F)C3)c12 | – | -13.8
8 | CC[C@@H](C)Nc1cc(C(=O)NC2CC3CCC(C2)N3c2ccc(C(=O)C3CC3)cn2)c(C)cc1C(N)=O (some centres undefined) | 259 nM (active) | –
9 | Cc1nc(-c2cn3c(n2)-c2ccc(-c4cnn(C(C)(C)C(N)=O)c4)cc2OCC3)n(C(C)C)n1 | – | 4.52
10 | Cc1csc2c(N[C@@H](C)CN3CCN(S(=O)(=O)c4ccc(Cl)c(Cl)c4)CC3)ncnc12 | 259 nM (active) | –
11 | N#Cc1ccc(Nc2nc(-c3ccc(O)cc3O)cs2)cc1C(F)(F)F | 5800 nM (active) | –
12 | CC(C)c1ccccc1OC(=O)NCCc1ccc2ccccc2c1 | – | -4.95
13 | O=C(Cc1cccc(OC(F)(F)F)c1)Nc1ccc(CCCCc2nnc(NC(=O)Cc3ccccn3)s2)nn1 | 16.6 nM (active) | –
14 | COC1=CC(=O)C[C@@H](C)[C@@]12Oc1c(Cl)c(OC)cc(OC)c1C2=O | – | -44.3
15 | Cc1ccc(C(=O)Nc2ccc(CN3CCN(C)CC3)c(C(F)(F)F)c2)cc1C#Cc1cnc2[nH]ncc2c1 | 58 nM (active) | –
16 | CCc1cc(C(N)=O)ccc1-n1nc(C(C)C)c2c(-n3cnc(-c4cnn(C)c4)c3)ccnc21 | 4110 nM (active) | –
17 | COc1cc2nc(C3CC3)nc(N3CCN(c4ccccc4OC)CC3)c2cc1OC | – | -2.72

Row | SMILES | Potency | max response [%]
18 | CC[C@@H](C)Nc1cc(C(=O)NC2CC3CC[C@@H](C2)N3c2ccc(C(=O)C3CC3)cn2)c(C)cc1C(N)=O (some centres undefined) | 231 nM (active) | –
19 | Nc1nc(O)c(C2=C3C(=Nc4ccccc43)C(=O)NCC2)[nH]1 | – | -2.87
20 | COc1ccc(C[C@H]2COC(=O)[C@@H]2Cc2ccc(O[C@@H]3O[C@H](CO)[C@@H](O)[C@H](O)[C@H]3O)c(OC)c2)cc1OC | 893 nM (active) | –
21 | COc1cc(O)c2c(c1)C1OC1C[C@H](O)[C@H](O)C(=O)/C=C\C[C@H](C)OC2=O (some centres undefined) | 20600 nM (active) | –
22 | CC(/C=C/C(=O)NO)=C\[C@@H](C)C(=O)c1ccc(N(C)C)cc1 | 2910 nM (active) | –
23 | C/C1=C/CCC2=CC(OC2=O)C(C)(C)/C=C/C1=O (centres undefined) | 2310 nM (active) | –
24 | CCCCCCOC(=O)/N=C(\N)c1ccc(NCc2nc3cc(C(=O)N(CCC(=O)OCC)c4ccccn4)ccc3n2C)cc1 | – | -1.92
25 | C#CCCCn1cc(-c2cccc3c2N[C@H](C)CC(=O)N3)cn1 | – | -3.86
26 | COC(=O)Nc1cc(Nc2cc(NC3CC3)c3ncc(C#N)n3n2)c(Cl)c(N2CCN(C)CC2)c1 | 9330 nM (active) | –
27 | CCCC1(CCC)CCC2(CCN(CCCN(CC)CC)C2)CC1 | 4110 nM (active) | –
28 | COc1ccc(N(C(=O)Nc2c(C)cccc2C)c2cc(Nc3ccc(N4CCN(C)CC4)cc3)ncn2)c(OC)c1 | 2910 nM (active) | –
29 | CN1C(=O)c2sccc2N(C)c2nc(Nc3ccc(S(N)(=O)=O)cc3)ncc21 | 7410 nM (active) | –
30 | CC(C)NCCCn1c(Sc2cc3c(cc2I)OCO3)nc2c(N)ncnc21 | 411 nM (active) | –
31 | O=C(Nc1ccc(Cl)cc1)C1CCCN(C(=O)c2cccc(-c3ccco3)c2)C1 (centres undefined) | 13000 nM (active) | –
32 | COc1c(C)cnc(Cn2cc(C#CCC(C)(C)O)c3c(Cl)nc(N)nc32)c1C | 259 nM (active) | –
33 | Cc1cc(-c2nc(-c3ccc(OC(F)(F)F)cc3)no2)nn1Cc1ccnc(N2CCN(C3CC3)CC2)c1 | 25.9 nM (active) | –
34 | CCOC(=O)[C@@]1(CCCCCCOc2ccc(Cl)cc2)CO1 | – | -16.7
